Compounds with a hit are over-represented: about 1.2% of the library has one in this group of screens.
PfHsp40 yeast: rescue of yeast from PfHsp40 toxicity, primary screen, S. cerevisiae, ATP luminescence; growth rescue, % at 12.5 µM; S. cerevisiae expressing PfHsp40, growth rescue; 0.68% of 340,000 active; in the data active means growth rescue above about 28%, passing the limit was not always enough;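 further: yeast W303a lacking pdr1 and pdr3 grown in galactose medium; growth measured after three days at 30 °C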
Mtb betalactam: beta-lactam sensitization of Mtb H37Rv, H37Rv | AID 434955, 2010 | M. tuberculosis H37Rv growth with meropenem, percent inhibition | 0.27% of 330,000 active | inhibition, % at 25 µM; call rule not given here;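 further: growth measured after seven days incubation then overnight dye step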
Sa ugtP lethal: growth inhibition of ugtP-null S. aureus, primary screen, RN4220 ugtP deletion, OD600 | 16 h | growth inhibition, % (concentration not given with the values) | 0.54% of 330,000 active | AID 1259309, 2017; in the data active means growth inhibition above about 68%
Vc quorum ag: inducers of Vibrio cholerae quorum light production without autoinducers, primary screen, BH1578 luxS cqsA deficient, single point; 0.16% of 350,000 active; activation, % at 18.7 µM; V. cholerae BH1578 lux reporter, luminescence, 6 h; in the data active means activation mostly above about 9.7%, no sharp cut-off
RN4220 kill: growth inhibition of S. aureus RN4220, primary screen, OD600 | 16 h | inhibition, % (no concentration beside the values) | 0.33% of 330,000 active | AID 1259311, 2017; in the data active means inhibition above about 85%
A number is an active result; n = inactive; x = not tested or not shown.

SMILES | PfHsp40 yeast | Mtb betalactam | Sa ugtP lethal | Vc quorum ag | RN4220 kill
CCCCCCCC#Cc1ccccc1C=NS(=O)c1ccc(C)cc1 (stereo unspecified) | x | x | 99 | x | n
O=C(NCc1ccccc1)C(NC(=O)c1ccccc1)=C(Sc1ccccn1)c1ccccc1 | x | x | n | x | n
O=C(Cc1cccc2ccccc12)NN=Cc1ccc(Sc2nc3ccccc3s2)o1 | x | x | n | x | n
N=C1SCC(=O)N1c1ncc(Cc2ccccc2Cl)s1 | n | x | n | n | 93
Cc1ccc(C(=O)NC(=S)Nc2ccc(N3CCN(C(=O)c4ccco4)CC3)cc2)cc1 | n | n | 91 | n | n
CCCOC(=O)C1C2C=C[C@]3(CN(C(C)c4ccc(OC)cc4)C(=O)C13)O2 (stereo partly specified) | x | x | n | x | n
N=C1SCC(=O)N1c1ncc(Cc2cccc(Cl)c2)s1 | n | x | 98 | n | 97
O=C(CSc1ccc(-c2ccccn2)nn1)c1ccc([N+](=O)[O-])cc1 | 95 | n | n | n | n
COC(=O)C1=C(C)NC(C)=C(C(=O)OCC(C)C)C1c1ccccc1[N+](=O)[O-] (stereo unspecified) | 289 | n | x | n | x
CC(=O)c1c(C(C)=O)c(C)n(-c2cccc([N+](=O)[O-])c2)c1C | n | n | n | n | n
O=C(Nc1nnc(C2=COCCO2)o1)c1cccc(Br)c1 | 59 | n | 99 | n | 92
Oc1ccccc1-c1cc(-c2ccc(F)cc2)n[nH]1 | 170 | n | n | n | n
CC(C(=O)NCCc1c[nH]c2ccccc12)C1C[C@]1(C)C(NC(=O)OCc1ccccc1)c1ccccc1 (stereo partly specified) | x | x | n | x | n
CCOc1ccc(NC(C)C(=O)NN=Cc2cccs2)cc1 (stereo unspecified) | x | x | n | x | n
O=C(c1ccco1)N1CCN(C(=O)c2ccccc2OCc2ccc(Cl)cc2)CC1 | 253 | n | n | n | n
Cc1cccc(C)c1OCC(=O)NNC(=S)NC(=O)C1CC1 | 83 | n | n | n | n
O=C(N/N=C/c1cc(Cl)ccc1O)c1ccccc1Br | 107.7 | n | x | n | x
[O-]C1=N[N+](=Cc2ccccc2Cl)CC1 | x | x | n | x | n
O=Cc1c(OCc2ccccc2)ccc2ccccc12 | 100 | n | n | n | n
CN(C)c1nc(-c2ccccc2)c2cnn(Cc3ccccc3)c2n1 | n | n | 89 | n | n
O=C(NC(=S)Nc1ccc(N2CCOCC2)cc1)c1ccc2c(c1)OCCO2 | n | n | n | n | n
N=C(N)c1ccc(N)cc1 | 67.3 | n | n | n | n
c1c(CC2CCCC2)nnn1CC1CCC(C2CCC(Cn3cc(CC4CCCC4)nn3)O2)O1 (stereo unspecified) | x | x | n | x | n
O=C(NNc1ccc([N+](=O)[O-])cc1)c1ccccc1F | 32 | x | n | n | n
CC(C)(C)OC(=O)NN=C(c1ccc(O)cc1)c1ccc(O)cc1 | n | n | 99 | n | 99
SMILES | PfHsp40 yeast | Mtb betalactam | Sa ugtP lethal | Vc quorum ag | RN4220 kill
C=CC1=C(C(=O)O)N2C(=O)C(NC(=O)Cc3ccccc3)C2SC1 (stereo unspecified) | n | n | 101 | n | 101
C#CC[N+](C)(C)CCCCCCCC | n | n | n | x | n
CC1(C)CCC[C@]2(C)[C@H]3Cc4cc(O)ccc4O[C@]3(C)CC[C@@H]12 | 93 | n | x | n | x
O=S(=O)(Nc1cccc2c1CCCC2)c1ccc(Cl)cc1 | 42 | n | n | n | n
CCC[C@@H](CN1CCC[C@H]1CN1C(N)=NC[C@H]1C(C)C)N1C[C@@H]([C@H](C)CC)N(CCCC2CCCC2)C1=N | n | n | n | n | n
CN1CCN(c2cc(-c3cc(O)c4ncccc4c3)ccn2)CC1 | n | n | n | n | n
O=C(c1ccc(CS(=O)Cc2cccc(Cl)c2)o1)N1CCN(c2ccc(F)cc2)CC1 (stereo unspecified) | x | x | x | n | x
CC1CN(C(C)CO)C(=O)c2cccc(NC(=O)Nc3ccccc3)c2OC1CN(C)C(=O)Nc1ccc(C(F)(F)F)cc1 (stereo unspecified) | x | x | n | x | n
CCn1cc(C(=O)NCc2ccccc2)c(=O)c2cc(F)c(N3CCN(C(=O)c4ccco4)CC3)cc21 | n | n | n | n | n
CCOC(=O)C1C2COc3ccc(Cl)cc3C2N2C(=O)c3cc(C)ccc3NC(=O)[C@@]12C (stereo partly specified) | x | x | n | x | n
CC(C)Nc1ccc(Nc2ccnc3cc4ccccc4cc23)cc1 | n | n | n | n | n
c1cnc2c(c1)ccc1cccnc12 | 57 | n | n | n | n
CCN(Cc1ccccc1)C(=O)CSc1nc(C)cc(C)c1C#N | 129 | n | n | n | n
CCCNC(=O)c1ccc2c(=O)c(O)c(-c3cccc(Br)c3)[nH]c2c1 | 182 | n | n | n | n
N#CC(=Cc1ccc(O)c([N+](=O)[O-])c1)c1nc2ccccc2s1 | x | x | 97 | x | 96
CC(/C=C/C=C/c1ccccc1)=NNC(=O)C(O)c1ccccc1 (stereo unspecified) | x | x | n | x | n
Cc1ccc(C2C3C(=O)N(c4ccccc4)C(=O)C3[C@]3(C)C(=O)N(Cc4ccccc4)CC(=O)N23)o1 (stereo partly specified) | x | x | n | x | n
c1ccc(C2C3CN(CC4CCCCC4)C(c4ccccc4)C34CC2(c2cccnc2)C4)cc1 (stereo unspecified) | x | x | n | x | n
O=C(NC1CCSc2ccccc21)c1cccc(OC(F)F)c1 (stereo unspecified) | n | n | n | n | n
Cc1ccc(-n2c(CNCc3ccc(F)cc3)nc3ccccc3c2=O)cc1 | 55 | n | n | n | n
O=C(c1ccc(CS(=O)Cc2cccc(Cl)c2)o1)N1CCN(C2CCCCC2)CC1 (stereo unspecified) | n | n | 94.9 | n | n
O=c1cc(-c2ccc(O)cc2)oc2c(-c3c(O)cc(O)c4c(=O)cc(-c5ccc(O)cc5)oc34)c(O)cc(O)c12 | n | n | n | n | n
CCCOC(=O)Nc1sc2c(c1C(N)=O)CCCC2 | n | n | n | n | n
Cc1cccc(NC(=S)NC2CCCCC2)n1 | n | n | n | n | n
O=C(/C=C/c1ccccc1)N1CCN(CCN2C(=O)c3cccc4cccc(c34)C2=O)CC1 | n | n | 98 | n | n
Cc1cccc(NC(=S)NC2CCCC2)n1 | 113 | n | n | n | n
CCCc1ccc2oc(C(=O)NCCc3nc(C(=O)OCC)cs3)c(C)c2c1 | 40 | x | n | n | n
ON=C(c1ccccc1)C(O)c1ccccc1 (stereo unspecified) | x | x | n | x | n
CCCCNC(=O)CN(c1cccc(F)c1)S(C)(=O)=O | n | n | n | n | n
